Screening data from PubChem.
Hits are enriched below; roughly 3.1% of the tested compounds scored in any of these assays.
ERAP1 inh: human ERAP1 aminopeptidase inhibitors, primary screen, biochemical, single point, plate reader. 340,000 compounds, 0.15% hits. inhibition, % at 10.7 µM. Endoplasmic reticulum aminopeptidase 1 (Homo sapiens), Q9NZ08. recombinant ERAP1, Leu-AMC fluorescence, 60 min;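 active = mean replicate inhibition of at least 30%, or all replicates individually reaching that 30% level; inactive = mean below 30% and not every replicate reaching it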
SIRT5 inh: SIRT5 desuccinylase inhibitors, primary screen, biochemical, fluorescence imaging, single point, set 5; Purified SirT5, succinyl-peptide AMC, trypsin-coupled fluorescence; inhibition, % at 15 µM; 330,000 compounds, 1.1% hits; in the data active = inhibition above about 15%
FGF22 binding: binders of human FGF22 protein, primary screen, FGF22 synaptogenesis inhibitor project, biophysical, thermal shift, single point; Fibroblast growth factor 22 (Homo sapiens), Q9HCT0; recombinant FGF22 thermal shift, SYPRO orange fluorescence; percent of sucrose octasulfate shift, DMSO zero; activity (Tm shift, normalised), % at 9.99 µM; 340,000 compounds, 1.5% hits; AID 651658, 2012;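 active = mean Tm shift, scaled 0 neutral to 100 positive control, at about 1.3% or above, every replicate too, limit read from the data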
Target sequence (Q9HCT0 whole entry, looked up): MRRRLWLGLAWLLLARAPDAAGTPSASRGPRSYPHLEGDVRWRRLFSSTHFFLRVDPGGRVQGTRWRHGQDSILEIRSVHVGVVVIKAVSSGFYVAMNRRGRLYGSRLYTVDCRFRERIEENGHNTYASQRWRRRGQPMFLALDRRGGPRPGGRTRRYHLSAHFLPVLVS
CASP6 VEID inh: human caspase-6 inhibitors, primary screen, biochemical, VEID-R110 fluorescence, single point, set 2. inhibition, % at 12.5 µM. 350,000 compounds, 0.53% hits. P55212. purified caspase-6, Z-VEID-R110 cleavage fluorescence;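 active = mean inhibition across replicates at least about 35%, with every replicate also reaching that limit, limit read from the data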
Target sequence (P55212 24-179 limits assumed): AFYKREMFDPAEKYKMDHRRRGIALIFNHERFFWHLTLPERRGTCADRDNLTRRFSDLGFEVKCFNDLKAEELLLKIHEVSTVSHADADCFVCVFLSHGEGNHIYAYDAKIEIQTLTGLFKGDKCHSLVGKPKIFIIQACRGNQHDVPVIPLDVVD
Target sequence (P55212 194-293 limits assumed): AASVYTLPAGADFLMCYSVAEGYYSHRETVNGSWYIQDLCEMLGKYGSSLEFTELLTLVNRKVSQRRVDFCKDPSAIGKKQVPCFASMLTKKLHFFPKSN
Large screens that a line does not name were inactive.

Clc1nc(Nc2ccc(N3CCOCC3)cc2)c2ccccc2n1	FGF22 binding 43
CCn1cc(CN2N=C(C)CC2c2ccccc2)c(C)n1 (stereo not given)	FGF22 binding 44
O=C([C@@H]1[C@@H](CO)[C@@H]2Cn3c(cccc3=O)[C@H]1N2CC1CCCC1)N1CCc2ccccc2C1	none
O=C(NCC1CCCO1)c1ccc(NS(=O)(=O)c2ccccc2)cc1 (stereo not given)	FGF22 binding 45
CN(CC(=O)O)S(=O)(=O)c1cc(Cl)ccc1Cl	none
COc1ccc(S(=O)(=O)N2CCCCN3[C@H](CO)[C@@H](c4ccc(C#CC5CC5)cc4)[C@H]3C2)cc1	none
COC(=O)c1ccc(CSc2nnc(CS(=O)Cc3ccc(Br)cc3)n2-c2ccccc2)cc1 (stereo not given)	SIRT5 inh 18
C=CCNCC(=O)N1N=C(c2ccc3ccccc3c2)CC1c1ccc(OC)cc1 (stereo not given)	FGF22 binding 43.0
COc1ccccc1NC(=O)C1=C(C)NC(=O)NC1c1ccc(C)cc1 (stereo not given)	none
COc1ccc(C2CC(c3ccc4ccccc4c3)=NN2C(=O)CNC2CCCCC2)cc1 (stereo not given)	none
CNC[C@H]1Oc2ccc(NS(=O)(=O)c3c(C)noc3C)cc2CC(=O)N([C@H](C)CO)C[C@@H]1C	none
CN(C)C(=O)C[C@@H]1C[C@@H]2c3cc(NC(=O)c4ccc5c(c4)OCO5)ccc3O[C@@H]2[C@@H](CO)O1	none
COc1ccc(OC)c(-c2cc(C(F)(F)F)c3c(n2)sc2c(O)cc(=O)[nH]c23)c1	none
COc1ccccc1/C=C1\C(=O)Nc2ccccc21	SIRT5 inh 16
O=C(O)c1ccccc1NC(=O)c1cc(-c2ccccc2)nc2ccccc12	FGF22 binding 3.9
CCOc1cc(/C=C/c2nc3cc(C)c(C)cc3s2)ccc1OCC(=O)N1CCOCC1	ERAP1 inh 36
Cc1cccc(C(=O)OCC(=O)NC(=O)c2ccccc2)c1O	SIRT5 inh 16.3
C[C@@H]1CN([C@H](C)CO)C(=O)c2cc(NS(=O)(=O)c3cn(C)cn3)ccc2O[C@H]1CN(C)S(C)(=O)=O	none
CC1=NN(c2ccccc2)C(=O)/C1=C\c1cn(CCC#N)nc1-c1ccc(Cl)cc1	FGF22 binding 44
CC1(c2ccccc2)NC(=O)N(N)C1=O (stereo not given)	FGF22 binding 43
O=S(=O)(c1ccc(F)cc1)N1CCCC1	none
CCN1C(=O)N/C(=C/c2ccc(C)o2)C1=O	CASP6 VEID inh 42
O=C(C[C@H]1C[C@@H]2c3cc(NC(=O)NC4CCCC4)ccc3O[C@@H]2[C@H](CO)O1)NCc1ccncc1	none
O=C(N/N=C/c1cccnc1)c1cc(O)c(O)c(O)c1	CASP6 VEID inh 41.1
O=C(CN1CCOCC1)N[C@H]1CC[C@H](CCNC(=O)C2CCCC2)O[C@H]1CO	none
Cc1ccc(NS(=O)(=O)c2cc(NC(=O)c3ccc4c(c3)NC(=O)CS4)ccc2Cl)c(C)c1	FGF22 binding 43
Cc1noc(C)c1NC(=O)Nc1ccc2c(c1)C(=O)N([C@H](C)CO)C[C@@H](C)[C@H](CN(C)Cc1ccc(C(F)(F)F)cc1)OCCCC[C@H](C)O2	none
Cc1cc(Br)ccc1NC(=O)CN(C)C(=O)Cn1c(=O)cnc2ccccc21	ERAP1 inh 38
CCc1cccc2c(C(=O)C(F)(F)F)cn(CC(=O)N3CCOCC3)c12	FGF22 binding 43
C[C@@H]1CCCCO[C@@H](CN(C)Cc2ccc(Cl)c(Cl)c2)[C@H](C)CN([C@@H](C)CO)C(=O)c2cc(NS(=O)(=O)c3cccs3)ccc2O1	SIRT5 inh 25.1
O=[N+]([O-])c1cc(Cl)c(O)c2ncccc12	none (no result: FGF22 binding, CASP6 VEID inh)
Cc1noc(C)c1NC(=O)N[C@@H]1CC[C@@H](CC(=O)NCc2ccc(Cl)c(Cl)c2)O[C@@H]1CO	none
COc1ccc(-n2c(=O)/c(=C\c3cccs3)s/c2=C(/C#N)C(=O)NCCN2CCOCC2)cc1	FGF22 binding 43
CCOc1ccccc1-c1cc(C(=O)N/N=C/c2cccnc2)c2ccccc2n1	none
CC1SC(=NC(=O)c2ccncc2)NC1=O (stereo not given)	FGF22 binding 44.5
COC(=O)Cc1csc(NC(=O)CSc2nnc3ccccn23)n1	FGF22 binding 44
O=C(O)c1cccnc1Nc1ccc(Cl)cc1	none
CCOCC(O)CNC(=O)c1ccc(OC2CCN(C(=O)c3cccnc3)CC2)cc1 (stereo not given)	none
O=C1C=C(N2CCCCC2)c2ccccc2C1=O	CASP6 VEID inh 100 (no result: ERAP1 inh, FGF22 binding)
COc1ccc(-c2[nH]ncc2CN(C)CC2CCCCO2)cc1F (stereo not given)	FGF22 binding 43
CCC(=O)N(C)C[C@H]1Oc2cc(Br)ccc2S(=O)(=O)N([C@@H](C)CO)C[C@@H]1C	none
C[C@@H]1CN([C@@H](C)CO)C(=O)Cc2cc(N(C)C)ccc2O[C@@H]1CN(C)Cc1ccccc1	CASP6 VEID inh 35
COc1cccc(CN2CCc3[nH]c(=S)[nH]c(=O)c3C2)c1	CASP6 VEID inh 41
COc1ccccc1NC(=O)C1=C(C)NC(=O)NC1c1ccccc1[N+](=O)[O-] (stereo not given)	FGF22 binding 43
COCc1cn(CC[C@H]2CC[C@H](NC(=O)Nc3ccccc3)[C@@H](CO)O2)nn1	none
Cc1ccc(Nc2ncnc3sccc23)c(C)c1	CASP6 VEID inh 99
O=c1[nH]c2ccccc2nc1/C=C/c1ccc(F)cc1	FGF22 binding 43.0
COCCn1nnnc1C(c1ccccc1OC)N1CCN(C(=O)c2ccco2)CC1 (stereo not given)	FGF22 binding 2.1
NC(=O)[C@H]1[C@@H]2C(=O)O[C@@H](c3ccccc3)[C@@H](c3ccccc3)N2[C@@H](c2ccccc2OCCO)[C@]12C(=O)Nc1ccc(C#CC3(O)CCCCCC3)cc12	SIRT5 inh 16.0
CNC[C@H]1Oc2c(NS(=O)(=O)c3ccc(C)cc3)cccc2C(=O)N([C@H](C)CO)C[C@H]1C	none
C[C@H]1CN([C@@H](C)CO)C(=O)c2cccc(NC(=O)c3ccncc3)c2O[C@@H]1CN(C)S(=O)(=O)c1ccc(Cl)cc1	none
C=CC[C@H](CC(=O)N(CCO)Cc1ccccc1)C(=O)N[C@H](COC(=O)[C@H](CC=C)CC(=O)OC(C)(C)C)Cc1ccccc1	none (no result: SIRT5 inh)
CCn1cc(C(=O)O)c(=O)c2cnc(N3CCN(C(=S)Nc4ccccc4Cl)CC3)nc21	SIRT5 inh 16 (no result: ERAP1 inh)
CC=Cc1ccc2n(c1=O)C[C@@H]1[C@@H](CO)[C@H](C(=O)N3CCc4ccccc4C3)[C@H]2N1Cc1ccncc1 (mixture of isomers)	FGF22 binding 1.5
Cc1ccccc1C(=O)NNC(=S)NC(=O)c1cccnc1	FGF22 binding 43
Cc1ccccc1NC(=O)c1cc([N+](=O)[O-])ccc1NCCN1C(=O)CCC1=O	FGF22 binding 43
CO[C@H]1CN(C)C(=O)c2ccc(NS(=O)(=O)c3ccc(Cl)cc3)cc2OC[C@H](C)NC[C@@H]1C	none
